The panel holds about 83,000 compounds, 20% with a hit somewhere; the sample as a whole holds those more often.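 Values shown are percent growth following 48 h exposure of cells in 96-well plates to a single concentration of compound; below 10 was considered active.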 A number with no mark means an inactive call. Active and inactive are the calls of the source.

Some test systems named below: NCI-H23 lung; NCI-H226 lung; NCI-H322M lung; HOP-62 NSCLC; NCI-H460 lung; HOP-92 NSCLC; NCI-H522 lung; A549/ATCC NSCLC; 786-0 renal; COLO 205 colon; DU-145 prostate; K-562 leukemia; MALME-3M melanoma; MDA-MB-231 breast; RXF 393 renal; SF-268 CNS; SF-295 CNS; SF-539 CNS; UACC-257 melanoma; M14 melanoma.
Holding throughout (assay): NCI-60 one-dose screen, 48 h (100 = growth as untreated, 0 = no growth, -100 = all killed)
What all share (details): 10 µM unless noted

Take `Cc1cc(NC(=O)CNc2nc(Oc3ccc(F)cc3)nc(-c3ccc(F)cc3)n2)ccc1Cl`: the growth is 98.1% in the assay with NCI-H23 lung; 98.9% in the assay on NCI-H226 lung; 98.7% in the assay with NCI-H322M lung; 94.5% with HOP-62 NSCLC; 99.3% in the assay on NCI-H460 lung; 97.7% in the assay on HOP-92 NSCLC. Also, the growth in the assay on NCI-H522 lung was 85.7%; in the assay with A549/ATCC NSCLC, 87.1%; in the assay with 786-0 renal, 99.5%; in the assay on COLO 205 colon, 112%; with DU-145 prostate, 112%; in the assay with K-562 leukemia, 89.5%. In addition, the growth in the assay with MALME-3M melanoma was 109%; with MDA-MB-231 breast it was 106%; in the assay on RXF 393 renal it was 92.7%; in the assay on SF-268 CNS, 100%; in the assay on SF-295 CNS, 96.9%; in the assay with SF-539 CNS, 109%. The growth was 101% in the assay with UACC-257 melanoma and 104% in the assay with M14 melanoma.
`C=C(C)[C@@H]1CC[C@]2(C(=O)n3ccnc3)CC[C@]3(C)[C@H](CC[C@@H]4[C@@]5(C)CCCNC(C)(C)[C@@H]5CC[C@]43C)[C@@H]12`: the growth in the assay on NCI-H23 lung was 38.8%; in the assay on NCI-H226 lung, 64.5%; in the assay with NCI-H322M lung, 66.9%; with HOP-62 NSCLC, 66.3%; in the assay on NCI-H460 lung, -71.8% (active); in the assay on HOP-92 NSCLC, 51.5%. The growth with NCI-H522 lung was 50.7%; with A549/ATCC NSCLC it was 23%; with 786-0 renal, 29.9%; in the assay with COLO 205 colon, -69.8% (active); in the assay on DU-145 prostate, 37%; in the assay on K-562 leukemia, -38.4% (active). For the same compound, the growth was -74.4% (active) in the assay with MALME-3M melanoma; 20.5% with MDA-MB-231 breast; 10.8% in the assay on RXF 393 renal; 59.4% in the assay with SF-268 CNS; -54.7% (active) in the assay on SF-295 CNS; 24.6% in the assay on SF-539 CNS. The growth in the assay on UACC-257 melanoma is 5.14% (active); in the assay with M14 melanoma it was -78.6% (active).
As to `Nc1c(C(=O)Nc2cccc3ccccc23)sc2nc3c(cc12)CCCCCC3`, the growth in the assay with NCI-H23 lung was 47.8%; with NCI-H226 lung, 70.6%; in the assay with NCI-H322M lung, 48.1%; in the assay with HOP-62 NSCLC it was 38.8%; in the assay on NCI-H460 lung it was 11.2%; in the assay on HOP-92 NSCLC, 52.9%. Besides, the growth was -37.1% (active) in the assay with NCI-H522 lung; 20.1% in the assay on A549/ATCC NSCLC; 26.4% in the assay with 786-0 renal; -2.61% (active) in the assay on COLO 205 colon; 14.9% with DU-145 prostate; 9.1% (active) with K-562 leukemia. In addition, the growth in the assay with MALME-3M melanoma was 75.9%; in the assay on MDA-MB-231 breast it was 39.3%; in the assay on RXF 393 renal, 21.8%; with SF-268 CNS, 45.6%; with SF-295 CNS, 23.7%; in the assay on SF-539 CNS, -0.219% (active). Moreover, the results for the growth in the assay with UACC-257 melanoma and in the assay with M14 melanoma were 68.8% and 3.04% (active), respectively.
Regarding `Fc1ccc(N/N=C/c2ccc(-n3cccn3)cc2)cc1`, the growth with NCI-H23 lung was 90.7%; in the assay on NCI-H226 lung it was 92.3%; in the assay with NCI-H322M lung, 99.9%; in the assay on HOP-62 NSCLC, 82.1%; with NCI-H460 lung it was 106%; in the assay on HOP-92 NSCLC, 105%. The growth was 77.2% in the assay with NCI-H522 lung; 93.7% in the assay with A549/ATCC NSCLC; 104% with 786-0 renal; 98.1% in the assay with COLO 205 colon; 93.8% with DU-145 prostate; 93.3% with K-562 leukemia. Also, the growth in the assay with MALME-3M melanoma was 106%; with MDA-MB-231 breast it was 80.1%; with RXF 393 renal, 105%; with SF-268 CNS, 81.3%; in the assay on SF-295 CNS, 87.6%; in the assay with SF-539 CNS it was 100%. The values for the growth in the assay on UACC-257 melanoma and in the assay on M14 melanoma were 118% and 88.8%, respectively.
With `CCCn1c2cc(OCc3cn(-c4ccc(Br)cc4)nn3)ccc2c2ccnc(C)c21`, the growth in the assay on NCI-H23 lung is 81.7%; in the assay with NCI-H226 lung, 25.6%; in the assay with NCI-H322M lung, 71.5%; with HOP-62 NSCLC it was 63.9%; in the assay on NCI-H460 lung it was 36.2%; in the assay on HOP-92 NSCLC it was 60%. Further, the growth in the assay with NCI-H522 lung is 76.1%; with A549/ATCC NSCLC, 53.7%; with 786-0 renal, 36.7%; in the assay on COLO 205 colon it was 42%; in the assay with DU-145 prostate, 90.2%; in the assay on K-562 leukemia it was 35.4%. Moreover, the growth in the assay with MALME-3M melanoma was 87.1%; with MDA-MB-231 breast, 50.5%; with RXF 393 renal, 51%; in the assay on SF-268 CNS, 88%; in the assay on SF-295 CNS, 65.6%; with SF-539 CNS, 36.4%. For the same compound, the growth in the assay with UACC-257 melanoma was 53.3%; in the assay with M14 melanoma, 67.5%.
Take `CC1(C)[C@@H](O)CC[C@]2(C)[C@H]3CC[C@@H]4[C@H]5[C@H](c6cn(-c7ccccc7)nn6)CC[C@]5(CO)CC[C@@]4(C)[C@]3(C)CC[C@@H]12`: the growth with NCI-H23 lung is 92.1%; with NCI-H226 lung, 80.9%; in the assay on NCI-H322M lung it was 79.7%; in the assay with HOP-62 NSCLC it was 93.9%; in the assay on NCI-H460 lung, 78.4%; in the assay on HOP-92 NSCLC, 100%. Further, the growth with NCI-H522 lung was 69.4%; in the assay on A549/ATCC NSCLC it was 74.5%; in the assay with 786-0 renal, 91.7%; in the assay with COLO 205 colon, 95.2%; with DU-145 prostate, 95.4%; in the assay with K-562 leukemia, 79.2%. Also, the growth with MALME-3M melanoma is 104%; in the assay on MDA-MB-231 breast, 84.3%; with RXF 393 renal it was 65.3%; in the assay on SF-268 CNS, 76.7%; in the assay on SF-295 CNS, 86.5%; in the assay with SF-539 CNS, 92.6%. Further, the figures for the growth in the assay on UACC-257 melanoma and in the assay with M14 melanoma were 83.6% and 90.5%, respectively.
As to `CCOC(=O)C1=C(C)n2nc(CC#N)c(C#N)c2NC1c1ccc(CC)cc1` (stereo not given), the growth is 85.6% with NCI-H23 lung; 87.6% in the assay on NCI-H226 lung; 85.6% in the assay on NCI-H322M lung; 81.7% in the assay on HOP-62 NSCLC; 104% in the assay with NCI-H460 lung; 85.9% in the assay on HOP-92 NSCLC. Moreover, the growth is 85.5% in the assay on NCI-H522 lung; 96.5% in the assay on A549/ATCC NSCLC; 106% in the assay with 786-0 renal; 97.8% in the assay on COLO 205 colon; 106% in the assay on DU-145 prostate; 106% with K-562 leukemia. The growth was 86.8% in the assay with MALME-3M melanoma; 87.5% with MDA-MB-231 breast; 107% in the assay with RXF 393 renal; 99.1% in the assay with SF-268 CNS; 101% in the assay on SF-295 CNS; 110% in the assay on SF-539 CNS. Moreover, the growth is 111% with UACC-257 melanoma and 91.5% in the assay with M14 melanoma.
Regarding `COC(=O)CCc1n(Cc2ccc3ccccc3c2)c2ccccc2[n+]1Cc1ccc2ccccc2c1`, the growth with NCI-H23 lung was -7.39% (active); in the assay with NCI-H226 lung it was 17.7%; in the assay with NCI-H322M lung, 36.6%; with HOP-62 NSCLC, 19%; with NCI-H460 lung, 6.29% (active); with HOP-92 NSCLC, -34.4% (active). In addition, the growth in the assay with NCI-H522 lung is -29.4% (active); in the assay with A549/ATCC NSCLC, 38.3%; in the assay with 786-0 renal it was 15.4%; with COLO 205 colon it was -57.3% (active); in the assay with DU-145 prostate it was 28%; with K-562 leukemia, 9.25% (active). Further, the growth in the assay on MALME-3M melanoma is -34.5% (active); in the assay with MDA-MB-231 breast it was -39.4% (active); in the assay with RXF 393 renal it was 23.7%; with SF-268 CNS it was 12.1%; in the assay on SF-295 CNS it was 13.1%; with SF-539 CNS it was 16.3%. Further, the results for the growth in the assay with UACC-257 melanoma and in the assay on M14 melanoma were -28.2% (active) and -25.5% (active), respectively.

Values taken from PubChem BioAssay (NCI).
